hcDAF12 agonist – H. contortus DAF-12 nuclear receptor activators, primary screen, cell-based, luminescence, HEK293, lit1-tk-luc reporter; 370,000 tested, 1.4% active; activation, % at 6.8 µM; HEK293 hcDAF-12 lit1-tk-luc reporter; 0% DMSO, 100% Δ7-dafachronic acid;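 active means activation above the mean of all tested compounds plus 3 SD, cut at about 5.5% in these data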;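 further: 100% = response to 3 µM Δ7-dafachronic acid high control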
ssDAF-12 act – S. stercoralis DAF-12 nuclear receptor activators, primary screen, cell-based, luminescence, HEK293, GRIP1 co-expression, lit1-tk-luc; HEK293 ssDAF-12/GRIP1 lit1-tk-luc reporter; % of 3 µM dafachronic acid response; Nuclear hormone receptor DAF-12 (Strongyloides stercoralis); activation, % at 6.8 µM; AID 652126, 2013; 370,000 tested, 1% active;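 active means activation above the mean over all tested compounds plus 3 SD, cut at about 0.9% in these data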;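 further: 0% = DMSO-only wells and 100% = 3 µM delta7-dafachronic acid wells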
DAX1 inh-1 – DAX1 (NR0B1) inhibitors on StAR promoter, primary screen, cell-based, luminescence, SF-1 (NR5A1), full-length DAX-1; inhibition, % at 6.8 µM; 370,000 tested, 1.1% active; AID 652010, 2013; HEK293T StAR-luciferase reporter, SF-1/DAX-1 repression relief;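 active means inhibition above the mean over all tested compounds plus 3 SD, cut at about 3.6% in these data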;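 further: 0% = DAX-1 cells with DMSO and 100% = cells lacking DAX-1 with DMSO; higher inhibition means more luminescence from relief of DAX-1 repression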
hgDAF-12 ag – H. glycines DAF-12 receptor agonists, primary screen, cell-based, luminescence, HEK293, GAL4 fusion, UAS-luciferase | Nuclear hormone receptor DAF-12 (Heterodera glycines), GAL4 fusion | HEK293 GAL4-hgDAF12 UAS-luciferase reporter, agonist luminescence; normalized to butyrate control | activation, % at 6.8 µM | 370,000 tested, 1.8% active | AID 687014, 2013;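 active means activation above a cutoff set at the mean of all screened compounds plus 3 SD, cut at about 10% in these data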;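 further: 0% = DMSO wells and 100% = sodium butyrate wells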
DAX1 inh-2 – DAX1 (NR0B1) inhibitors, primary screen, cell-based, HEK293, Gal4-DAX1, luciferase luminescence; Nuclear receptor subfamily 0 group B member 1 (Homo sapiens), P51843; HEK293 Gal4-DAX1 luciferase reporter; inhibition, % at 6.75 µM; 340,000 tested, 0.99% active; AID 504766, 2011;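 active means inhibition above the mean over all tested compounds plus 3 SD, cut at about 4.2% in these data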;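 further: 0% = DAX1-transfected cells with DMSO and 100% = empty-vector control cells with DMSO; inhibition shows as a rise in luminescence from relieved DAX1 repression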
DAX1 conf – DAX1 (NR0B1) inhibitors relieving SF-1 repression, confirmation, cell-based, luminescence, HEK293T, full-length DAX-1, SF-1 activated StAR promoter. shares compounds with DAX1 inh-1. HEK293T StAR-promoter luciferase reporter, SF-1/DAX-1 repression. 2,400 tested, 87% active. inhibition, % at 6.8 µM;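 active means inhibition above the average of every tested compound plus 3 SD, cut at about 3.8% in these data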;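 further: 0% = DAX-1 cells with DMSO and 100% = no DAX-1 control cells with DMSO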
SF1 mutant ctr – StAR reporter signal changes without DAX1, counter-screen for DAX1 inhibitor project, cell-based, luminescence, AF-2 mutant SF-1, transactivation | shares compounds with DAX1 inh-1 | HEK293 StAR-luciferase, SF-1 AF2 mutant | inhibition, % at 6.8 µM | 2,400 tested, 78% active | AID 652136, 2013;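 active means inhibition above the mean of all tested compounds plus 3 SD, cut at about 3% in these data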;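 further: 0% = DAX-1 transfected cells with DMSO and 100% = cells without DAX-1 with DMSO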
LXR ag – LXR agonists, Gal4 luciferase reporter, confirmation, counter-screen for hcDAF-12 agonist project, cell-based, luminescence, HEK293, H. contortus campaign | shares compounds with hcDAF12 agonist | HEK293 Gal4-LXR tk-luc reporter, 24 h; normalized: DMSO 0%, positive control 100% | activation, % at 6.8 µM | 3,400 tested, under 10 active;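 active means mean percent activation of the reporter above a cutoff set as the average over tested compounds plus their standard deviation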
Target sequence (P55055 whole entry, looked up, the tested form may be a part): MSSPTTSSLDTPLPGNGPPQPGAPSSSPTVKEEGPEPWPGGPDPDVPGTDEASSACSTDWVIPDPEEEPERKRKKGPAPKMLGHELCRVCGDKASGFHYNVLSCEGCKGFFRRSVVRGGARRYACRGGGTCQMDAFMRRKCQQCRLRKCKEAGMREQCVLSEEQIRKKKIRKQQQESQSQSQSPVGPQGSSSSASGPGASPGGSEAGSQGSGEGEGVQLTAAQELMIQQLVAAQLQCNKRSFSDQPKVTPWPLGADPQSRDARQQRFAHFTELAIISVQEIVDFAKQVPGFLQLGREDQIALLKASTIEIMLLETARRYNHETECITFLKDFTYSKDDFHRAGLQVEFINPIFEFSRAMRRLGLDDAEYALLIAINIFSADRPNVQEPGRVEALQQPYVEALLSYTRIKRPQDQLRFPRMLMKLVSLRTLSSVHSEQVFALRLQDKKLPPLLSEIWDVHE
hcDAF12 ag – H. contortus DAF-12 receptor agonists, confirmation, cell-based, luminescence, HEK293, lit1-tk-luc, triplicate | shares compounds with hcDAF12 agonist | HEK293 hcDAF-12 lit1-tk-luc reporter; % of Δ7-dafachronic acid response | activation, % at 6.8 µM | 3,400 tested, 61% active;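 active means mean activation across triplicate tests above the threshold derived from the earlier primary screen, cut at about 5.5% in these data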;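 further: 0% = DMSO only wells and 100% = 3 µM Δ7-dafachronic acid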
hgDAF12 conf – H. glycines DAF-12 receptor agonists, confirmation, cell-based, luminescence, HEK293, GAL4-LBD fusion | shares compounds with hgDAF-12 ag | HEK293 GAL4-hgDAF12 luciferase reporter, agonist mode; percent of butyrate response | activation, % at 6.8 µM | 3,300 tested, 80% active;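 active means mean activation over triplicate wells above the hit cutoff derived from the earlier primary screen, cut at about 11% in these data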;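 further: 0% = DMSO low control and 100% = 2 mM sodium butyrate high control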
LXR ag 2 – LXR agonists, Gal4 luciferase reporter, confirmation, counter-screen for hgDAF-12 agonist project, cell-based, luminescence, HEK293, H. glycines campaign. shares compounds with hgDAF-12 ag. 24 h. activation, % at 6.8 µM. 3,300 tested, under 10 active;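 active means mean activation of the triplicate above a set limit carried over from the primary screen, none filed active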
Starred values were filed as active, the others as inactive. An excerpt weighted towards active compounds, which were near 4.1% of everything screened.

For CC(C)c1ccc(NC(=O)c2ccccc2NC(=O)C2CC=CCC2C(=O)O)cc1 (centres undefined) the results were hcDAF12 agonist 3, ssDAF-12 act 0, DAX1 inh-1 8.3*, hgDAF-12 ag 15*, DAX1 inh-2 5.5*, DAX1 conf 3, SF1 mutant ctr 3.6*, hgDAF12 conf 7 and LXR ag 2 0.
Screening O=[N+]([O-])c1ccc(COc2ccc(CN3CCOCC3)cc2)cc1 returned hcDAF12 agonist 3, ssDAF-12 act 0, DAX1 inh-1 7.7*, hgDAF-12 ag 18*, DAX1 inh-2 -2, DAX1 conf 4.2*, SF1 mutant ctr 1, hgDAF12 conf 9 and LXR ag 2 1.
For C(=N\Nc1nc2ccccc2s1)/c1ccco1 the results were hcDAF12 agonist 17*, ssDAF-12 act 2.6*, DAX1 inh-1 6.7*, hgDAF-12 ag 15*, DAX1 inh-2 -1, DAX1 conf 18*, SF1 mutant ctr 8.2*, LXR ag 2, hcDAF12 ag 12*, hgDAF12 conf 21* and LXR ag 2 1.
For O=C(Nc1nc2ccccc2s1)c1ccc(F)cc1 the results were hcDAF12 agonist 7.8*, ssDAF-12 act 1.8*, DAX1 inh-1 4.7*, hgDAF-12 ag 16*, DAX1 inh-2 2, DAX1 conf 8.0*, SF1 mutant ctr 4.3*, LXR ag 2, hcDAF12 ag 8.8*, hgDAF12 conf 20* and LXR ag 2 1.
Cc1cccc(/C(N)=N/OC(=O)c2ccc3c(c2)OCO3)c1 was read as hcDAF12 agonist 8.6*, ssDAF-12 act 0, DAX1 inh-1 5.4*, hgDAF-12 ag 15*, DAX1 inh-2 1, DAX1 conf 11*, SF1 mutant ctr 6.8*, LXR ag 1, hcDAF12 ag 6.7*, hgDAF12 conf 14* and LXR ag 2 1.
`C(=N\Nc1nc2ccccc2s1)/c1cccs1` gave hcDAF12 agonist 20*, ssDAF-12 act 3.3*, DAX1 inh-1 7.0*, hgDAF-12 ag 16*, DAX1 inh-2 3, DAX1 conf 18*, SF1 mutant ctr 12*, LXR ag 2, hcDAF12 ag 17*, hgDAF12 conf 24* and LXR ag 2 1.
Screening O=[N+]([O-])c1ccc(COc2ccc(CN3CCCCC3)cc2)cc1 returned hcDAF12 agonist 1, ssDAF-12 act -1, DAX1 inh-1 2, hgDAF-12 ag 8 and DAX1 inh-2 0.
COc1ccc(OC)c(NC(=O)Cn2cccc2)c1 was read as DAX1 inh-2 0.
For CC(=O)OCC(=O)Nc1ccc(N=Nc2ccccc2)cc1 the results were hcDAF12 agonist 4, ssDAF-12 act 1, DAX1 inh-1 4.8*, hgDAF-12 ag 17*, DAX1 inh-2 0, DAX1 conf 10*, SF1 mutant ctr 6.0*, hgDAF12 conf 14* and LXR ag 2 1.
For COc1cc(OC)c(C(=O)OC(C)C(=O)Nc2cccc(C(F)(F)F)c2)cc1OC (centres undefined) the results were hcDAF12 agonist -2, ssDAF-12 act -2, DAX1 inh-1 -2, hgDAF-12 ag -4 and DAX1 inh-2 -2.
For Cc1ccc(NCCCn2cnc(C(=O)Nc3ccc(C)c(C)c3)n2)cc1C the results were hcDAF12 agonist -1, ssDAF-12 act -1, DAX1 inh-1 0, hgDAF-12 ag -1 and DAX1 inh-2 -1.
`Cc1noc(C)c1C(=O)Nc1nc2ccc(F)cc2s1` gave hcDAF12 agonist 7.0*, ssDAF-12 act 1, DAX1 inh-1 8.9*, hgDAF-12 ag 14*, DAX1 inh-2 2, DAX1 conf 9.8*, SF1 mutant ctr 5.3*, LXR ag 2, hcDAF12 ag 5.8*, hgDAF12 conf 14* and LXR ag 2 1.
O=c1c2ccccc2ncn1-c1ccccc1C(F)(F)F was read as hcDAF12 agonist 0, ssDAF-12 act -1, DAX1 inh-1 0, hgDAF-12 ag -2 and DAX1 inh-2 0.
`CN(C)/C=C(\C#N)C(=O)Nc1ccc(F)cc1` gave hcDAF12 agonist 1, ssDAF-12 act -1, DAX1 inh-1 2, hgDAF-12 ag 6 and DAX1 inh-2 1.
`CCc1ccc(NC(=S)Nc2ccc(S(=O)(=O)Nc3ncccn3)cc2)cc1` gave hcDAF12 agonist 0, ssDAF-12 act -1, DAX1 inh-1 1, hgDAF-12 ag 4 and DAX1 inh-2 2.
`Cc1nn(-c2ccccc2)c(Cl)c1C(=O)NCC1CCCO1` (centres undefined) gave hcDAF12 agonist 0, ssDAF-12 act -1, DAX1 inh-1 0, hgDAF-12 ag 2 and DAX1 inh-2 1.

Screens from PubChem BioAssay.
